FBPA Giardia inh: qHTS Assay for Inhibitors of Fructose-1,6-bisphosphate Aldolase from Giardia Lamblia; purified Giardia FBPA; Potency, µM (top dose mostly 59.6 µM), for the others: at the highest dose activity, negative = inhibition, most hits filed as inhibitors; actives 0.71% (n = 290,000); note: potency is the fitted concentration of half-maximal effect; nearly all actives have a fitted effect of over 55% in size
Target sequence (A8B2U2 whole entry, looked up): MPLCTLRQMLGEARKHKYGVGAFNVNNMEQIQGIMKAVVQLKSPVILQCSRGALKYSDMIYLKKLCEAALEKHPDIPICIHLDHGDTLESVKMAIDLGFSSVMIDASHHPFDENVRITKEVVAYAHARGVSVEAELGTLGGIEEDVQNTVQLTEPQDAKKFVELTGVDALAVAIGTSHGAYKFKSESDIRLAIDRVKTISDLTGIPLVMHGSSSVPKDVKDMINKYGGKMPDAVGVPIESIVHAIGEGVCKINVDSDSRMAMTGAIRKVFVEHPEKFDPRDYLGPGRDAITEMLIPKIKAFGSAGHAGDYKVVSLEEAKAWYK
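40 nM FBPA preincubated 10 min at RT with compound (up to 57.5 uM final), then substrate plus GAPDH/TPI/NAD/arsenate coupling and diaphorase/resazurin added. Fluorescence read after 20 min at RT, 525/598 nm.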
FMDV inh: High Throughput Screening for Foot and Mouth Disease Virus Antivirals. AID 1159524, 2015. Potency, µM (series often up to 57.9 µM), inactives show at the top dose activity change, negative = inhibition, hits mostly inhibitors. FMDV antiviral cell-based qHTS. actives 1.2% (n = 410,000); calls by dose curve; tested in HEK293T cells; note: read-out not given here; potency is the fitted concentration of half-maximal effect; nearly all actives have a fitted effect of over 45% in size
RE007 growth inh: qHTS Assay for Inhibitors of the HIV-1 protein Vpr; Potency, µM (titrated, usually from 92.2 µM), for inactives: at the top dose activity change, negative = less growth, actives largely listed as inhibitors; actives 0.21% (n = 360,000); AID 651644, 2012; S. pombe RE007 Vpr strain, BacTiter-Glo ATP luminescence, 24 h; active = well fitted falling curve with a large enough effect; inconclusive = small, poorly fitted or top-dose-only effect; inactive = no such curve, though single readings can be large or run the other way; note: potency is the fitted concentration of half-maximal effect; nearly all actives have a fitted effect of over 50% in size
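Fission yeast RE007 carrying one integrated HIV-1 vpr copy, seeded at OD 0.01 in PMG+AL medium with 23 nL pinned compound. Grown 24 h at 30 degrees; viability read by BacTiter-Glo luminescence after 5 min.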
Sm TGR inh: qHTS Assay for the Inhibitors of Schistosoma Mansoni Peroxiredoxins; Schistosoma mansoni thioredoxin glutathione reductase (TGR), Q962Y6; purified TGR, DTNB reduction, TNB absorbance 405 nm; Potency, µM (titrated, usually from 114 µM), for inactives: at the top dose activity change, negative = inhibition, hits mostly inhibitors; actives 3% (n = 360,000); AID 485364, 2010; note: potency is the fitted concentration of half-maximal effect; nearly all actives have a fitted effect of over 60% in size
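TGR 20 nM + NADPH 100 uM (dispensed conc.), cpd preinc 15 min RT; start with NADPH (500 uM addition) then DTNB (15 mM addition). Kinetic TNB absorbance, 405 nm filter. Four-parameter Hill fit across titration.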
TbPYK inhibitor: qHTS of Trypanosoma Brucei Inhibitors; pyruvate kinase (Trypanosoma brucei), Q57TT1; TbPYK enzyme, Kinase-Glo Plus ATP luminescence, 45 min; Potency, µM (series often up to 76.8 µM), for inactives: at the highest dose activity, negative = inhibition, usual class: inhibitors; actives 0.12% (n = 410,000); AID 624173, 2012; note: potency is the fitted concentration of half-maximal effect; nearly all actives have a fitted effect of over 50% in size
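Readout: single end-point luminescence (Kinase-Glo Plus, 10 min). Reaction conditions were TbPYK/substrate plus 130 uM ADP, 45 min at RT, pH 7.2 TEA buffer. No-enzyme wells served as controls, and data were normalized before concentration-response fitting.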
HCMV antiviral: qHTS Assay for inhibitors of the human cytomegalovirus (HCMV); HFF cells, HCMV-luciferase reporter, 72 h; hits give low values; activity change, negative = inhibition, % at 57.5 µM; actives 4.5% (n = 410,000); AID 1259415, 2018; in the data active = activity change below about -60%; inconclusive = no clear call, values can overlap the other calls; inactive = above about -39%
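Cell-based, HFFs, 1000 cells/well, 16 h 37C; cpds in DMSO + HCMV-luc, MOI 1 PFU/cell; 72 h 37C; OneGlo luminescence after 5 min RT; norm. to buffer vs Salinomycin 10uM.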
The depositor's hits bear a star; ? = inconclusive; nt = no result shown; ! = a repeat was not active; [ ] = remark or other dose. Most compounds without a hit are left out; they make up all but 7.7% or so of the library. Unless noted, calls come from the whole dose curve; as a rule, active = well fitted curve in the direction sought with a large enough effect; inconclusive = small, poorly fitted or top-dose-only effect, or another doubt; inactive = no such curve, though single readings can be large; an effect the other way counts as inactive or inconclusive. % is set by controls: 0 for no effect and ±100 for the full control effect.

SMILES	FBPA Giardia inh	FMDV inh	RE007 growth inh	Sm TGR inh	TbPYK inhibitor	HCMV antiviral
COc1ccc(C(=O)N(C)C(C)c2nccs2)cc1OC1CCN(C(C)=O)CC1 (stereo unspecified)	nt	36.2%	4.2%	nt	4.3%	15.2
CCS(=O)(=O)c1nc(S(=O)(=O)c2ccc(Cl)cc2)c(N2CCN(CCO)CC2)s1	nt	-4.7%	-2.5%	-2.5%	6.4%	-66.0*
O=C(NCc1nnc2n1CCN(C(=O)/C=C/c1ccccc1)CC2)c1cccc(F)c1	nt	5.1%	nt	nt	nt	nt
Cc1ccc(-c2nnc3ccccc3c2C(=O)Nc2cccc(Cl)c2)cc1	nt	37.8%	nt	3.8%	9.3%[15.4 µM]	0.0
CC1(Cc2ccccc2OC(F)(F)F)C(=O)Nc2ccc(OC(F)(F)F)cc21 (stereo unspecified)	nt	?	13.8%	nt	1.1%	-76.1*
O=C(COc1ccc(F)cc1)N1CCCCCCC1	-1.2%	15.7%	19.3%	-8.5%	-2.3%	32.9
CC(CNC(=O)c1ccc2c(c1)OCO2)c1ccc([N+](=O)[O-])cc1 (stereo unspecified)	3.6%	-14.0%	13.6%	-6.2%	3.0%	-63.2*
Cc1ccc(SCc2[nH]nc3c2C(c2ccco2)C(C#N)=C(N)O3)cc1 (stereo unspecified)	-11.2%	nt	14.5%	?	1.3%	-16.5
CS(=O)(=O)n1nc(OC(=O)c2cc(Br)ccc2Cl)cc1N	8.6%	-5.5%	2.3%	5.01µM*	-11.7%	18.6
COCC(=O)N1CCC2(CCCN(C(c3ccccc3)c3ccccc3)C2)CC1	-0.1%	-16.7%	nt	nt	0.9%	nt
Cc1cnc(SCc2ccccn2)nc1C1CCCN(Cc2ccsc2)C1 (stereo unspecified)	nt	-17.3%	nt	nt	nt	nt
O=C(c1noc2c1CCCCC2)N1CCN(c2cccc(C(F)(F)F)c2)CC1	nt	-15.4%	nt	0.2%	6.8%	-77.8*
O=C1CCc2ccc(OCCCCN3CCN(c4cccc(Cl)c4Cl)CC3)cc2N1	-7.0%	20µM*	-11.4%[18.4 µM]	4.3%	0.4%	-17.4
COc1ccc2[nH]c3nc(SC(C)C)nnc3c2c1	-6.0%	12.6µM*	-28.0%	3.9%	-13.5%	-20.7
Cc1ccc(NC(=O)Cn2ccn(Cc3ccc(Cl)cc3)c(=O)c2=O)cc1C	nt	-11.3%	nt	2.9%	-3.9%	-12.3
O=C(NCCCSc1ccccc1)c1cc(Br)ccc1O	nt	-19.5%	?	7.4%	-17.4%	-79.0*
Cc1ccc(S(=O)(=O)c2nnn3c2nc(NC2CCCCC2)c2sccc23)cc1C	nt	-10.0%	nt	11.1%	-5.1%	-91.6*
CCCC[C@H]1COCCS(=O)(=O)N1Cc1ccccc1F	-6.2%	-8.6%	-6.9%	-1.1%	3.8%	-99.1*
CCOCCOC(=O)c1[nH]c2c(c1C)C(=O)CC(c1ccc(OC)c(OC)c1)C2 (stereo unspecified)	4.3%	22.4µM*	2.5%	14.4%	-1.6%	?
O=C(CSc1c2c(nc3cc(Cl)ccc13)CCCC2)NCc1ccco1	-1.2%	?	15.6%	89.1µM*	-5.1%	-19.1
COc1ccc(COC[C@H](C)[C@H](O[Si](C)(C)C)[C@@H](C)[C@H]2OC(=O)[C@H]2C)cc1	2.3%	nt	nt	nt	nt	nt
NNC(=O)c1csc(-c2ccccc2)n1	0.6%	23.7%	-14.2%	0.6%	3.3%	12.4
O=[N+]([O-])c1ccc(NN=C(Oc2ccccc2)c2ccc([N+](=O)[O-])cc2)cc1	nt	-12.3%	-23.6%	nt	-7.3%	-70.4*
Cc1ccc2c(c1)C(=O)C(=O)N2CCOc1ccccc1	-7.9%	13.4%	-2.8%	nt	-9.8%	-73.3*
O=C(Nc1ccc(Cl)cc1)Nc1ccc(N2CCCC2)c(S(=O)(=O)Nc2ccccc2Cl)c1	-1.2%	-8.9%	8.4%	5.3%	5.2%	-99.4*
SMILES	FBPA Giardia inh	FMDV inh	RE007 growth inh	Sm TGR inh	TbPYK inhibitor	HCMV antiviral
CCC[C@H]1[C@H](N(Cc2cccs2)Cc2cccs2)CC[C@@]23CCCN2C(=O)CCC[C@@H]13	nt	nt	nt	nt	nt	18.4
COc1ccc(CCNc2ccc(C(CC(N)=O)NC(=O)c3ccc(Br)cc3)cc2[N+](=O)[O-])cc1 (stereo unspecified)	0.0%	-25.0%	5.2%	0.2%	5.4%	-71.7*
O=C(CCCN1C(=O)c2cccc3cccc(c23)C1=O)NCc1ccco1	3.2%	17.6%	-1.5%	0.0%	-5.7%	-88.9*
Cc1ccc(-n2c(-c3ccco3)nc3c(cnn3-c3ccc(C)cc3)c2=O)cc1	0.4%	28.2µM*!	6.5%	-8.0%	4.3%	-6.1
COc1ccc(NC(=S)Nc2ccc(OC)cc2OC)c(OC)c1	-9.4%	-6.0%	-0.8%	-3.1%	-10.7%	-11.7
O=C(CCc1cn(Cc2ccccc2F)c2ccccc12)NCc1ccc(Cl)cc1	nt	10µM*	nt	41.5%	2.8%	-26.5
C/C(=N\NC(=O)c1cc2ccccc2cc1O)c1ccc2c(c1)OCO2	-16.4%	-28.3%	-10.6%	3.6%	-0.9%	12.6
COc1ccc(S(=O)(=O)n2nc(OC(=O)c3cccs3)cc2N)cc1	1.3%	13.8%	4.6%	-19.6%	-1.7%	40.9
O=C(Nc1ccc2nc3n(c(=O)c2c1)CCCCC3)c1c(F)ccc([N+](=O)[O-])c1F	nt	10µM*	-5.2%	?	-4.3%	-100.4*
O=C(/C=C/c1ccc(Br)o1)Nc1nnc(C2CC2)s1	-3.3%	nt	nt	11.2µM*	nt	nt
COc1ccc(C2CC(=O)Nc3c2c(=O)[nH]c2nc4ccccc4n32)cc1 (stereo unspecified)	nt	-19.8%	nt	-18.5%	-1.9%	14.1
Cc1ccc(C(=O)C(NC(=O)c2ccco2)Nc2sc3c(c2C(N)=O)CCCC3)cc1 (stereo unspecified)	-27.8%	nt	nt	28.2µM*	nt	nt
N#CC(C#N)=C1C=CC=CN1/C(=C\c1ccco1)C(=O)c1ccccc1	-5.4%	?	1.7%	2.82µM*	-13.0%	-99.6*
CCN1CCN(C(=O)CS(=O)Cc2nc(-c3cccc(C)c3)oc2C)CC1 (stereo unspecified)	10.5%	-5.1%	-17.2%	39.8µM*	3.5%	-25.3
O=C(NC(=S)Nc1ccccc1Br)c1ccco1	-12.8%	23.9%	-3.5%	35.5µM*	-5.3%	29.8

Bioassay records: PubChem BioAssay, National Center for Advancing Translational Sciences (NCATS)
